zVAD death inh: blocks zVAD induced death of L929 cells | L929 zVAD necroptosis rescue, ATP luminescence, 24 h; with zVAD 60 µM | viability rescue, % at 10 µM | 0.38% of 220,000 active;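 active = activation, scaled between plate controls, above about 75%, limit read from the data; inactive = activation under that limit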;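 also: 0% = zVAD with DMSO and 100% = DMSO alone without zVAD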
HIF act: HIF pathway transcriptional activation; U2OS HRE-luciferase reporter, luminescence; normalized: DMSO 0%, desferrioxamine 100%; activation, % at 7.5 µM (by protocol); 0.32% of 300,000 active; AID 1910;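 active = mean activation of at least 10% of the iron chelator positive control signal, with at least half of replicates also reaching 10%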
Calb FLC: affects C. albicans growth with fluconazole | C. albicans CaCi-2 (fluconazole-resistant clinical isolate) + fluconazole, Alamar Blue growth, 48 h | growth inhibition, % (concentration not given with the values) | 0.57% of 300,000 active | AID 1979;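 active = growth inhibition above about 58% in most replicates, limit read from the data, passing the limit was not always enough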;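 also: all wells also contain fluconazole at 8 µg/ml as a sub-toxic cotreatment; 0% = median of DMSO wells and 100% = median of geldanamycin control wells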
TNF necrop inh: TNF-alpha cell death inhibition in Jurkat FADD-/- cells; 0.068% of 220,000 active; activation (protection from cell death), % at 10 µM; Jurkat FADD-/- TNF necroptosis rescue, ATP luminescence, 24 h; 0 = TNF only, 100 = no-TNF cells; AID 463075;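 active = activation, meaning protection from cell death, of at least 50% relative to plate controls; inactive = activation below 50%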;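 also: necroptosis triggered by 40 ng/mL TNF-alpha added together with compound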
* hit, by the source's call; ? = inconclusive; . = not tested or not shown. Sampled rows, rich in hits. Any-hit rate of the full collection: about 1.1%.

SMILES | zVAD death inh | HIF act | Calb FLC | TNF necrop inh
O=C(CC1SC(N2CCCC2)=NC1=O)Nc1ccc(C(=O)Nc2ncccc2O)cc1 (centres undefined) | . | 20.4* | -4.0 | .
CN1CCN(C(=O)c2cnn(-c3ccccc3)c2NC(=O)c2ccc(Br)cc2)CC1 | . | -0.5 | -12.0 | .
COC(=O)c1c(NC(=O)Nc2ccc(Cl)cc2)sc(C)c1C | 0.1 | . | . | 0.8
O=c1[nH]c2ccccc2nc1N1CCOCC1 | 0.8 | 0.2 | -3.9 | -1.0
O=C(C[n+]1ccccc1)N/N=C/c1cccs1 | 0.2 | 0.1 | 94.7* | -0.2
CCCCOc1ccc(C(=O)NNC(=S)NC(=O)CC)cc1 | 2.4 | 3.4 | 87.4* | -6.8
O=C(CCCCCCC(=O)Nc1ccccc1)NO | . | 190.4* | -11.3 | .
CCC(=O)N1CCN(c2ccc(Cl)cc2NC(=O)c2ccc3c(c2)OCCO3)CC1 | -0.4 | -0.7 | 89.6* | -3.0
Cc1nnc(-c2ccccc2)c(=O)n1/N=C/c1c(O)ccc2ccccc12 | 7.0 | 68.8* | -1.4 | -18.9
C/C(=N\NC(=O)Cc1c(F)cccc1Cl)c1cccnc1 | . | -0.7 | -4.4 | .
O=C(N/N=C/c1ccc(O)c(O)c1O)/C(=C/c1ccc([N+](=O)[O-])cc1)NC(=O)c1ccccc1 | -0.5 | 10.4* | 103.5* | -13.8
COc1ccc2nc(-c3cccc(N)c3)[nH]c2c1 | -1.2 | 12.7* | -2.1 | -5.3
O=C(N/N=C\c1ccc(Cl)cc1Cl)c1sccc1-n1cccc1 | 88.5* | 0.3 | -17.4 | -2.9
O=C(N/N=C/c1c(O)ccc2ccccc12)c1cccnc1 | . | 83.4* | 100.0* | .
CCOc1cccc(/C=N/Nc2ccc(S(=O)(=O)N(CC)CC)cn2)c1O | 26.0 | 9.8* | 25.8 | -5.3
C=CCn1c(NC(=O)c2ccc(Br)o2)c(C(=O)OCC)sc1=S | 0.6 | -0.2 | 92.6* | -2.6
S=c1nc(-c2csc3c2CCCC3)[nH][nH]1 | -0.4 | -0.1 | -57.7 | -2.4
C/C(=N\O)C(=O)Nc1ccccc1 | 0.8 | 231.3* | -14.6 | 0.1
N#Cc1ccccc1OCCCN1CCC(Cc2ccccc2)CC1 | . | 45.2* | 4.3 | .
CN(C)S(=O)(=O)Oc1cccc(C(=O)Nc2ccc(Cl)c(Cl)c2)c1 | 9.3 | 2.8 | 91.8* | -10.3
CCOc1ccc(NC(=O)C2C3C=CC4(O3)C2C(=O)N(Cc2cccnc2)C4C(=O)NC2CCCCC2)cc1 (centres undefined) | . | -0.4 | -2.6 | .
c1ccc(CSC2=NNC(c3ccccn3)S2)cc1 (centres undefined) | 12.1 | 13.9* | 4.6 | -17.7
COc1cccc(C2C3=C(N=c4s/c(=C\c5ccccc5O)c(=O)n42)c2ccccc2CC3)c1OC (centres undefined) | 0.1 | 615.6* | -1.6 | -1.4
COc1ccc(CNC(=O)CN(C)Cc2ccc(C(C)(C)C)cc2)cc1 | . | 0.6 | -0.3 | .
CCOc1cc(-c2cc(-c3ccc(C)cc3)nc(N)c2C#N)ccc1O | -0.2 | -0.8 | ? | -8.0
SMILES | zVAD death inh | HIF act | Calb FLC | TNF necrop inh
CC1CCN(S(=O)(=O)c2cccc(S(=O)(=O)N3CCCC3)c2)CC1 | . | -0.2 | -15.0 | .
C=CCOc1ccc(/C=C/C(=O)Nc2ccc(C(=O)NC)cc2)cc1 | . | 0.3 | 29.0 | -0.1
Oc1c(CN2CCCCC2)cc(Br)c2cccnc12 | 0.7 | . | -27.6 | -15.7
C=CCOc1ccc(/C=C/C(=O)OCC(=O)N2CCCc3ccccc32)cc1 | . | -10.7 | 1.5 | .
CC(=O)Nc1ccc(NC(=O)CSc2ccccn2)cc1 | -0.1 | 1.2 | -6.0 | 2.0
Cc1ccc(C(=O)NNC(=S)NC(=O)COc2ccccc2)cc1 | -0.9 | . | -8.5 | -4.5
COC(=O)c1ccc(N2CCN(C)CC2)c(NC(=O)c2ccc(Br)o2)c1 | . | -0.3 | -5.8 | .
O=C(Nc1cccc(Cl)c1Cl)C1CCN(C(=O)c2cccs2)CC1 | . | 0.0 | 6.1 | .
COc1cc(OC)cc(C(=O)Oc2c(CN3CCOCC3)cc(Cl)c3cccnc23)c1 | 2.0 | 0.9 | 112.8* | -25.2
CC(=O)Oc1ccc2c(=O)c(-c3nc4ccccc4s3)coc2c1 | -1.2 | -3.7 | 89.5* | -2.4
O=C(COc1ccc(Cl)cc1)NC1CCSC1=O (centres undefined) | 1.8 | 0.4 | 101.9* | 1.4
O=C(NCCc1ccccc1)c1cc(-c2ccco2)on1 | 1.1 | 23.0* | -6.8 | -8.5
COc1ccccc1CN(C)C(=O)c1cc(-c2cccs2)nc2ccccc12 | . | -0.6 | 0.1 | .
Cc1cc(NC(=O)C2COc3ccccc3O2)no1 (centres undefined) | 47.8 | 2.5 | -1.9 | 90.4*
C/C(=N\Nc1nc2ccccc2s1)c1cccs1 | 2.3 | -0.3 | -8.4 | 6.6
Fc1cccc(-n2cc(-c3ccccc3)c3c(=S)nc[nH]c32)c1 | . | -0.4 | 101.3* | .
Clc1ccc(OCCn2ccnc2)c(Cl)c1 | 0.3 | -0.3 | 0.4 | -1.5
Nc1ccc(C(=O)O)cc1[N+](=O)[O-] | -0.4 | 0.4 | 0.2 | -0.5
O=C(CN1C(=O)NC(Cc2c[nH]c3ccccc23)C1=O)NCC(F)(F)F (centres undefined) | . | -0.8 | 0.1 | .
Cc1ccccc1N1CCN(CCN2C(=O)CC(=C3c4ccccc4-c4ccccc43)C2=O)CC1 | 0.0 | 0.0 | 89.9* | -1.1
Cc1ccc2sc(NNC(=O)c3cc(-c4cccs4)nc4ccccc34)nc2c1C | . | 0.1 | -6.9 | 0.6
COC(=O)CNc1n[nH]c(=S)[nH]c1=O | -0.5 | 0.2 | 0.7 | -2.4
CC(=O)OCCCNc1cc(Sc2ccc(C)cc2)c2nonc2c1[N+](=O)[O-] | 30.1 | 9.9* | 6.0 | -1.7
Fc1cccc(/C=N/Nc2nccnc2Cl)c1 | . | 78.4* | 17.5 | .
O=C1/C(=C/c2cccnc2)CCc2c1[nH]c1ccccc21 | 13.2 | 8.0 | 75.9* | -1.0
SMILES | zVAD death inh | HIF act | Calb FLC | TNF necrop inh
CCC(=O)n1nc(-c2ccc(Cl)cc2)nc1NCc1ccccc1 | 1.0 | 0.5 | -8.4 | -5.6
OCc1ccnc2c(O)cccc12 | -0.4 | 0.7 | 106.6* | -13.3
O=C(NNC(=O)c1ccc2ccccc2c1O)c1cccs1 | . | 0.1 | 3.6 | .
O=C1NC(=O)/C(=C/c2ccccc2Oc2ccc(Cl)cc2)S1 | 1.2 | -0.1 | 78.9* | -0.4
Cc1ccc(Oc2ccccc2/C=C2\SC(=O)N(C)C2=O)cc1 | 0.5 | -0.3 | 16.0 | 52.1*
CC(C)(C)c1ccc(C(=O)NC(=S)NNC(=O)COc2ccccc2)cc1 | . | 0.8 | 100.5* | .
CCOC(=O)/C(C#N)=C/c1c(N2CCN(Cc3ccc4c(c3)OCO4)CC2)nc2c(C)cccn2c1=O | -0.7 | 0.3 | 35.4 | -6.6
CCCCCc1ccc(OCCOCCn2c[n+](C)c3ccccc32)c(CCCCC)c1 | 8.8 | -1.1 | 103.6* | -11.5
O=C(CSc1nnc(-c2ccc(Br)cc2)o1)Nc1cccc2ccccc12 | -0.9 | . | 85.4* | 1.0
O=c1cc(CSc2ccc(Cl)cc2)nc(-c2ccccn2)[nH]1 | . | 7.0 | 111.7* | .
CCOC(=O)CN(C(=O)COc1nc(C)cc(C)c1C#N)c1cccc(Cl)c1 | 0.7 | 24.6* | 5.7 | 1.6
